Measured values: PubChem BioAssay (NCATS)
Several values for one entry are separate records, joined by “and”; a condition that tells them apart may be missing. Equal entries are not always repeated. Results filed as inconclusive are left out. Entries that show only a call come without a potency. Activity calls are given as the source filed them. Unless noted, calls follow the shape of the full dose curve.

How the values were obtained:
[1] = Cellular Toxicity (caspase-3) Hek293 (AID 664; active = well fitted curve in the direction sought with a large enough effect; an effect the other way counts as inactive or inconclusive;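 also: cells exposed to compound for 16 h at 37 °C before readout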)
Summary of the method: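 qHTS, HEK293 (human embryonic kidney), 16 h cpd exposure in complete medium. Caspase-3/7 activation = luminescence increase; normalized to DMSO/100 uM tamoxifen; Hill-fit AC50.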

[2] = MultiTox-Fluor Cytotoxicity Assay - LYMP1-001 - Dead Cells (AID 946; active = well fitted curve in the direction sought with a large enough effect; an effect the other way counts as inactive or inconclusive)
Summary of the method: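 AC50 from Hill fit of concentration-response; data normalized to DMSO (basal) and 15 uM tetraoctylammonium bromide (100%). LYMP1-001 lymphoblastoid cells, 2500/well, 16 hr compound at 37 C; dead-cell protease fluorescence, Ex/Em 485/520.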

[3] = molecular target: Estrogen receptor (Homo sapiens) (UniProt P03372); assay: qHTS assay for small molecule agonists of estrogen receptor alpha signaling (AID 588514); also: nearly all actives have a fitted effect of over 70% in size
Summary of the method: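 Efficacy is expressed against 20 nM 17-beta-estradiol (100%) and DMSO basal (0%); EC50 from Hill equation. Assay: beta-lactamase reporter in ER-alpha-UAS-bla HEK 293 cells, 18 h compound incubation, CCF4 detection.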

[4] = molecular target: Peroxisome proliferator-activated receptor delta (Homo sapiens) (UniProt Q03181); assay: qHTS assay for small molecule agonists of peroxisome proliferator-activated receptor delta signaling (AID 588534)
Summary of the method: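 Agonist-mode qHTS; reporter cells, 5 hrs 37 C pre-incubation; compound titration, 18 hrs 37 C; CCF4 dye, 2 hrs RT; fluorescence read. EC50/efficacy via Hill fit.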

[5] = qHTS assay for small molecule antagonists of peroxisome proliferator-activated receptor delta signaling (AID 588535); conditions: HEK293T PPARd-UAS-bla, beta-lactamase FRET ratio, 18 h; 460 nm channel;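 also: cells co-treated with a PPAR-delta agonist as stimulator during compound exposure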
Summary of the method: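 Fluorescence from CCF4-loaded GeneBLAzer PPAR-delta-UAS-bla HEK293T cells (2 hrs RT loading) quantified reporter inhibition after an 18 hr, 37 C compound exposure across a titration.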

[6] = molecular target: Peroxisome proliferator-activated receptor gamma (Homo sapiens) (UniProt P37231); assay: qHTS assay for small molecule antagonists of peroxisome proliferator-activated receptor gamma signaling (AID 588537; active = well fitted inhibition curve with a large enough effect in the signal ratio, with a control signal flat, not every such curve was filed as active; the % refers to the signal ratio;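 also: reporter cells co-stimulated with 50 nM rosiglitazone agonist during compound treatment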)
Summary of the method: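 Fluorescence at 460 and 530 nm (405 nm excitation) reported beta-lactamase cleavage of CCF4 after 2 h room-temperature loading. HEK293 reporter cells in 1% charcoal/dextran-treated FBS had received compound and rosiglitazone for 16 h.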

[7] = qHTS assay for small molecule agonists of the antioxidant response element (ARE) signaling pathway (AID 651741; active = well fitted activation curve with a large enough effect in the signal ratio; the % refers to the signal ratio; also: potency is read from the fitted curve at half-maximal effect)
Summary of the method: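 Stably integrated ARE-beta-lactamase reporter HepG2 cells; 16 h compound incubation, 37 C; LiveBLAzer FRET substrate 2 h at room temperature; fluorescence intensity.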

[8] = qHTS assay for small molecule activators of the nuclear factor-kappa B (NF-kB) signaling pathway (AID 651749; active = well fitted activation curve with a large enough effect in the signal ratio; the % refers to the signal ratio); conditions: NF-kB-bla ME-180 cells, beta-lactamase FRET ratio, 16 h; activation: stronger effect = higher value
Summary of the method: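 In this qHTS format, compounds acting as activators increase NF-kB-driven beta-lactamase in ME-180 cells, measured as disrupted FRET after 16 hr exposure at 37C and 5% CO2.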

[9] = qHTS assay for cell viability of HEK293 cells (AID 743288; active = well fitted curve in the direction sought with a large enough effect; an effect the other way counts as inactive or inconclusive; also: nearly all actives have a fitted effect of over 50% in size); conditions: ATP luminescence (CellTiter-Glo), 18 h; max response: stronger effect = lower value
Summary of the method: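 After 18 h compound exposure at 37 C, parental HEK293 cells (2,000/well) are lysed with CellTiter-Glo and luminescence is read following 30 min at room temperature.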

[10] = molecular target: Nuclear receptor subfamily 1 group I member 2 (Rattus norvegicus) (UniProt Q9R1A7); assay: qHTS assay for small molecule activators of the rat pregnane X receptor (rPXR) signaling pathway (AID 651751; call rule not given here); conditions: rPXR reporter cells, luciferase (One-Glo), 24 h
[11] = Cellular Toxicity (caspase-3) Jurkat (AID 655; active = well fitted curve in the direction sought with a large enough effect; an effect the other way counts as inactive or inconclusive;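 also: cells exposed to compound for 16 h at 37 °C before reading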); conditions: Jurkat caspase-3 activation, luminescence, DMSO = 0%, tamoxifen = 100%; at 92.2 µM (top of the series)
Summary of the method: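 Jurkat cells (5000/well) in complete medium were treated with compounds for 16 hr at 37 °C, then Caspase-Glo 3/7 luminescence was read after 20 min at room temperature. Data normalized to DMSO (basal) and 100 uM tamoxifen (100%); AC50 from Hill fit.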

[12] = MultiTox-Fluor Cytotoxicity Assay - LYMP1-001 - Live Cells (AID 947; active = well fitted curve in the direction sought with a large enough effect; an effect the other way counts as inactive or inconclusive)
[13] = Cell Viability - LYMP2-010 (AID 981; active = well fitted curve in the direction sought with a large enough effect; an effect the other way counts as inactive or inconclusive;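 also: cells exposed to compound for 24 hours at 37 °C; nearly all actives have a fitted effect of over 55% in size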; also: potency is read from the fitted curve at half-maximal effect)
Summary of the method: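 Steps: seed 2500 LYMP2-010 cells per well; incubate 5 hr at 37 C; add compound; incubate 24 hr at 37 C; add CellTiter-Glo, wait 30 min at room temperature; read luminescence. Concentration-response fitted to Hill equation for AC50.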

[14] = Cell Viability - LYMP2-014 (AID 983; active = well fitted curve in the direction sought with a large enough effect; an effect the other way counts as inactive or inconclusive;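 also: cells exposed to compound for 24 h at 37 °C; nearly all actives have a fitted effect of over 50% in size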)
Summary of the method: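 Cells are plated at 2500/well and left 5 hr at 37 C. Compounds are added across a concentration range and incubated 24 hr at 37 C in complete medium. CellTiter-Glo is added, and luminescence is read after 30 min at room temperature.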

[15] = molecular target: Bile acid receptor (Homo sapiens) (UniProt Q96RI1); assay: qHTS assay for small molecule antagonists of farnesoid X receptor signaling (AID 588526)
Summary of the method: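 Antagonist mode: titrated compounds tested against chenodeoxycholic acid stimulation (normalized to 50 uM CDCA and DMSO) in GeneBLAzer HEK293T cells for 16 h. Beta-lactamase read by CCF4 fluorescence; IC50 from Hill fits.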

[16] = qHTS assay for small molecule activators of the human pregnane X receptor (PXR) signaling pathway (AID 720659; call rule not given here)
[17] = molecular target: Vitamin D3 receptor (Homo sapiens) (UniProt P11473); assay: qHTS assay for small molecule antagonists of vitamin D receptor signaling (AID 588541);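 also: receptor activated by calcitriol during compound treatment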
Summary of the method: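 VDR-UAS-bla HEK293T cells in 2% charcoal-stripped FBS were stimulated with 1-alpha,25-dihydroxyvitamin D3 (3 nM final) plus compound for 16 h at 37 C. The beta-lactamase CCF4 readout was normalized to 50 nM agonist and DMSO, and Hill fits gave IC50.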

[18] = molecular target: Vitamin D3 receptor (Homo sapiens) (UniProt P11473); assay: qHTS assay for small molecule agonists of vitamin D receptor signaling (AID 588543)
Summary of the method: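 GeneBLAzer VDR-UAS-bla HEK293T cells in 2% charcoal-stripped FBS medium were dosed with compound titrations for 16 h at 37 °C; CCF4 β-lactamase readout (405 nm ex, 460/530 nm em). EC50 and efficacy from Hill fits, normalized to 50 nM calcitriol (100%) and DMSO (0%).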

[19] = molecular target: Retinoic acid receptor RXR-alpha (Homo sapiens) (UniProt P19793); assay: qHTS assay for small molecule agonists of retinoid X receptor alpha signaling (AID 588544)
[20] = Cell Viability - LYMP1-003 - Assay at 24 hr (AID 963; active = well fitted curve in the direction sought with a large enough effect; an effect the other way counts as inactive or inconclusive)
Summary of the method: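 Cytotoxicity is scored as a concentration-dependent fall in ATP-linked luciferase signal in human lymphoblastoid LYMP1-003 cells treated 24 hr at 37 C in complete culture medium.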

Sequence of Peroxisome proliferator-activated receptor delta (Homo sapiens) (Q03181 whole entry, looked up): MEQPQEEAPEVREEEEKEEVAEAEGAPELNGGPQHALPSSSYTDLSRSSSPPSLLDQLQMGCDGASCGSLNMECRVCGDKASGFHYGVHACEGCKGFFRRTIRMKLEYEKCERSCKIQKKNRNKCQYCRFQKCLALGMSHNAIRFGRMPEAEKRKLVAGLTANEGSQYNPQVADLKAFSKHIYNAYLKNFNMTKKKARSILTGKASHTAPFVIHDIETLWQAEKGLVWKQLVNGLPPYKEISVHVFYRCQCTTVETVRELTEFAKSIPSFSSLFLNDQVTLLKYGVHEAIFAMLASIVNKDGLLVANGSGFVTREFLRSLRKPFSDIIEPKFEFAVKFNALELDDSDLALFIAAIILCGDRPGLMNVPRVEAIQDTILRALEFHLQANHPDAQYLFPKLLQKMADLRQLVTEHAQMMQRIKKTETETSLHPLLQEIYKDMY
Sequence of Peroxisome proliferator-activated receptor gamma (Homo sapiens) (P37231 whole entry, looked up): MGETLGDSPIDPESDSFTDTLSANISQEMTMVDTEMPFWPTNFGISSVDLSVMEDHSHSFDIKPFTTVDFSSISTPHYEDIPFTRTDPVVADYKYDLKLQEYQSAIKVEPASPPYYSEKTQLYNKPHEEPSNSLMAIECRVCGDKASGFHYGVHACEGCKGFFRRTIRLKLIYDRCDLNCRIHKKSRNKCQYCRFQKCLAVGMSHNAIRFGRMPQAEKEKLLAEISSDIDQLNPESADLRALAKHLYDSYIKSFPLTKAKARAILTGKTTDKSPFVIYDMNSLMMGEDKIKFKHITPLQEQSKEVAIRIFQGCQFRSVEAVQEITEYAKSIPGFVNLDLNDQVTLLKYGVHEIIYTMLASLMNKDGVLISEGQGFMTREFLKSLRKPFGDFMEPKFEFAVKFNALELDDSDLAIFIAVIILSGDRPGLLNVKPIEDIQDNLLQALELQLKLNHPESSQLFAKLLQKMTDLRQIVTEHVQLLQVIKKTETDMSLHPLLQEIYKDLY
Sequence of Nuclear receptor subfamily 1 group I member 2 (Rattus norvegicus) (Q9R1A7 whole entry, looked up): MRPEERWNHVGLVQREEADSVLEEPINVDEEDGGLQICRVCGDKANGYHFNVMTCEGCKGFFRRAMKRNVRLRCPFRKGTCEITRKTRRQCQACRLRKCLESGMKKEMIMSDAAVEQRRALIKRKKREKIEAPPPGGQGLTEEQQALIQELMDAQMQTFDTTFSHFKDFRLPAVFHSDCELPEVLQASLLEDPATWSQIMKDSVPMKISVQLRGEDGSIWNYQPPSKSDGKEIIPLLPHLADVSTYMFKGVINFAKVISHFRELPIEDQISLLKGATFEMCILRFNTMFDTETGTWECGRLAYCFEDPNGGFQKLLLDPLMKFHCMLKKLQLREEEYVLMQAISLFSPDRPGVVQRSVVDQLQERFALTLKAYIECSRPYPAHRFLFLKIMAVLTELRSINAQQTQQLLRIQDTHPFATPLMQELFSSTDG
Sequence of Vitamin D3 receptor (Homo sapiens) (P11473 whole entry, looked up): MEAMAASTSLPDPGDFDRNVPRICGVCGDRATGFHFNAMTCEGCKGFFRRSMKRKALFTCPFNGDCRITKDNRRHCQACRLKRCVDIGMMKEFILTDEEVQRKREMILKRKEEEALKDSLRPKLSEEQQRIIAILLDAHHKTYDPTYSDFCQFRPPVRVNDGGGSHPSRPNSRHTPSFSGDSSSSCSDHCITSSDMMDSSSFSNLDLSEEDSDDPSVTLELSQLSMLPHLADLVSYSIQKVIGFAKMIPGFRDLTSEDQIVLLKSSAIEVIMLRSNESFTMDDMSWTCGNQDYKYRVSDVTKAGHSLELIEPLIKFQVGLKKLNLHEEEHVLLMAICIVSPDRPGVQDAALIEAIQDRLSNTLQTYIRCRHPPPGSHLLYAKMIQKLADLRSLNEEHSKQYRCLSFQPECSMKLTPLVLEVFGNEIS
Sequence of Bile acid receptor (Homo sapiens) (Q96RI1 whole entry, looked up): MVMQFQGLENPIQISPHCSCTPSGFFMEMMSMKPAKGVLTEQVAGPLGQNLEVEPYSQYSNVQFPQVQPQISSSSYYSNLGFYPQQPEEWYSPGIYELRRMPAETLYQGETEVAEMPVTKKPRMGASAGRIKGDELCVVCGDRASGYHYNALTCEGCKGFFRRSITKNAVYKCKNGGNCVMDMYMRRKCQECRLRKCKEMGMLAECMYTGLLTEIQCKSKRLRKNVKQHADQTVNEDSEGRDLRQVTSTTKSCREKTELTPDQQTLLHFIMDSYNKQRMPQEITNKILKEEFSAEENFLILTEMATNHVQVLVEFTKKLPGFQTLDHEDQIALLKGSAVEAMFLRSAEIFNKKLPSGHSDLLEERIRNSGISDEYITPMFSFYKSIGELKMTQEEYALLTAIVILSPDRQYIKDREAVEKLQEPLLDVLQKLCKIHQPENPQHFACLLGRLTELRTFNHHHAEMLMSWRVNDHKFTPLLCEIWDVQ
Sequence of Retinoic acid receptor RXR-alpha (Homo sapiens) (P19793 whole entry, looked up): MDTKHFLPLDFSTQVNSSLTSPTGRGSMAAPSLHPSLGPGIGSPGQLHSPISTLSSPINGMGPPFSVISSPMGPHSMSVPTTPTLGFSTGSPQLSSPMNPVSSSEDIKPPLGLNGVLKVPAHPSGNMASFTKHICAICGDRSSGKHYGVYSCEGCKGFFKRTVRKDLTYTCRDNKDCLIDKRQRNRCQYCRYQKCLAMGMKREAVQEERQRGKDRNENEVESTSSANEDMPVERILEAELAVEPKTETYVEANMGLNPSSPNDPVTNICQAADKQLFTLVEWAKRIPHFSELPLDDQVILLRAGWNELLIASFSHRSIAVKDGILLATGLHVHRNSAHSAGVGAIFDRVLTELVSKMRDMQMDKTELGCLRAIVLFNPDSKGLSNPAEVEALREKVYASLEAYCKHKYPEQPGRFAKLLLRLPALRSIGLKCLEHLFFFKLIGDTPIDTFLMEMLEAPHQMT
Sequence of Estrogen receptor (Homo sapiens) (P03372 whole entry, looked up): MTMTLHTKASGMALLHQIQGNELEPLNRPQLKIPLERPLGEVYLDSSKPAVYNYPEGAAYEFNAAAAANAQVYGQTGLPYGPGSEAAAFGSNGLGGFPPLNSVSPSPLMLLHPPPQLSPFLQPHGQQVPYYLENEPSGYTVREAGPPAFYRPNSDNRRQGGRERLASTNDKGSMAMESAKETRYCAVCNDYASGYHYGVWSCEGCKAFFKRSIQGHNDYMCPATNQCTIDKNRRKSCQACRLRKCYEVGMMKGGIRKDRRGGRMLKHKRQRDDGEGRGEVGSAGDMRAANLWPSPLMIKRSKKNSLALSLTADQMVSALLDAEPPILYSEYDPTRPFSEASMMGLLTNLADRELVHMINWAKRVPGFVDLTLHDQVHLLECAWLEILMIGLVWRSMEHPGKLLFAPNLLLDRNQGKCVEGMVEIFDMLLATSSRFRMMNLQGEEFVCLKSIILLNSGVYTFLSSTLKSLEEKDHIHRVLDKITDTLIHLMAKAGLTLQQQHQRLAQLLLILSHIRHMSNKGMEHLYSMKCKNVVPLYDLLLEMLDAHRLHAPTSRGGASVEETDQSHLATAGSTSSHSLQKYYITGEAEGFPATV

| Structure (SMILES) | outcome [1] | Potency [2] | Potency [3] | outcome [4] | max response [5] | Potency [6] | Potency [7] | activation [8] | max response [9] | max response [10] | caspase-3 activation [11] | Potency [12] | Potency [13] | Potency [14] | outcome [15] | outcome [16] | outcome [17] | outcome [18] | Potency [19] | Potency [20] |
| --- | --- | --- | --- | --- | --- | --- | --- | --- | --- | --- | --- | --- | --- | --- | --- | --- | --- | --- | --- | --- |
| Cc1ccc(O)c(C)c1 | inactive | inactive | inactive | inactive | -17.8% and 29.7% | inactive | 398 µM (active) | 0.131% (inactive) and -0.324% (inactive) and 1.7% (inactive) | -1.16% (inactive) and -6.96% (inactive) and -11.5% (inactive) | -2.91% (inactive) and 1.12% (inactive) and -5.05% (inactive) | – | – | – | – | – | – | – | – | – | – |
| CCCCCCCC(=O)Cl | inactive | – | inactive | inactive | – | – | – | -0.835% (inactive) | -11% (inactive) | 5.82% (inactive) | -0.927% (inactive) | inactive | inactive | inactive | inactive | inactive | – | – | – | – |
| ClC(Cl)=C(Cl)Cl | inactive | – | – | – | – | inactive | inactive | 0.509% (inactive) and -0.543% (inactive) | – | -0.799% (inactive) and 2.48% (inactive) | -0.349% (inactive) and -0.592% (inactive) | inactive | – | inactive | inactive | inactive | inactive | inactive | inactive | – |
| BrCCBr | inactive | – | inactive | – | -6.18% and 14.8% | inactive | inactive | -0.199% (inactive) and 0.87% (inactive) | 2.15% (inactive) and 1.92% (inactive) | 2.8% (inactive) and -1.13% (inactive) | – | – | – | inactive | – | inactive | inactive | inactive | – | inactive |
| C[N+](C)(C)Cc1ccccc1 | inactive | inactive | inactive | – | -16.9% and 15.9% | inactive | inactive | – | – | -3.63% (inactive) and -0.669% (inactive) | – | inactive | inactive | inactive | inactive | inactive | inactive | inactive | – | inactive |
| O=C(Cl)C(Cl)(Cl)Cl | – | inactive | inactive | – | 6.34% | – | inactive | -1.07% (inactive) | -17% (inactive) | -0.469% (inactive) | – | inactive | – | – | inactive | inactive | inactive | inactive | – | inactive |
| ClC(Cl)(Cl)c1ccccc1 | inactive | – | inactive | – | 32% and 10.5% | – | inactive | – | -4.96% (inactive) and -3.96% (inactive) | 1.62% (inactive) and -4.94% (inactive) | 18.2% (inactive) and -0.502% (inactive) | inactive | inactive | inactive | inactive | inactive | inactive | inactive | – | – |
| Clc1nc(Cl)nc(Cl)n1 | inactive | inactive | inactive | – | -3.59% and 8.32% | – | inactive | 0.499% (inactive) and 0.444% (inactive) | – | -1.06% (inactive) and -1.98% (inactive) | 0.301% (inactive) | – | – | – | – | – | inactive | inactive | inactive | – |
| ClC(Cl)=C(Cl)C(Cl)=C(Cl)Cl | inactive | inactive | inactive | – | -24.7% and -5.61% | – | inactive | – | 3.55% (inactive) and -1.89% (inactive) | 2.24% (inactive) and -2.02% (inactive) | -0.64% (inactive) | inactive | – | inactive | – | inactive | – | – | – | inactive |
| Oc1ccc(Cl)cc1Cl | inactive | inactive | inactive | inactive | 0.988% | inactive | inactive | – | – | 0.337% (inactive) and 1.54% (inactive) | 3.55% (inactive) | – | – | inactive | inactive | inactive | inactive | inactive | – | inactive |
| CCC[CH2][Sn]([Cl])([Cl])[Cl] | – | inactive | inactive | inactive | 31.1% and 8.78% | inactive | 13.3 µM (active) | -0.955% (inactive) and -1.49% (inactive) | 9.1% (inactive) and -10.4% (inactive) | 2.08% (inactive) and 0.146% (inactive) | – | – | inactive | inactive | inactive | inactive | – | – | inactive | – |
| C=CC1CC=CCC1 (stereo unspecified) | – | inactive | inactive | inactive | 33.6% and -2.58% | inactive | inactive | 0.91% (inactive) and -0.814% (inactive) | -5.12% (inactive) and -6.19% (inactive) | -0.819% (inactive) and 2.71% (inactive) | 0.736% (inactive) | – | 39.8 µM (active) | inactive | inactive | inactive | inactive | inactive | – | inactive |
| CCOc1ccc(N)cc1 | – | inactive | inactive | – | – | – | – | -0.228% (inactive) | 7.24% (inactive) | 3.36% (inactive) | -0.901% (inactive) | – | – | inactive | inactive | inactive | – | inactive | – | inactive |
| O=[N+]([O-])c1cccc2ccccc12 | inactive | inactive | inactive | inactive | -7.08% and 18.1% | inactive | – | -0.404% (inactive) and -0.717% (inactive) | – | 5.16% (inactive) and 1.63% (inactive) | -1.75% (inactive) | – | – | – | – | inactive | – | – | inactive | inactive |
| Nc1ccc(Br)cc1 | inactive | inactive | inactive | inactive | – | – | – | -0.0985% (inactive) | – | -3.71% (inactive) | – | – | inactive | – | inactive | inactive | – | – | – | – |
